Results on 14 compounds are retold here after the supplement of paper PMC9897528.

Unmarked numbers belong to inactive results.
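Also: conidia screened in RPMI 1640 medium under 5% CO2, growth read by spectrophotometer, medium with 0.5% DMSO serving as the untreated reference.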

In this assay the test system is Scedosporium aurantiacum CBS 136046. The assay can be described thus: growth inhibition relative to DMSO control (OD600); higher = more antifungal activity, active = 80 or more; extreme values may be limits of the assay. Particulars: 5 µM; 72 h; 37 °C.
As for `CCc1cc(CCCOc2c(C)cc(-c3noc(C(F)(F)F)n3)cc2C)on1`, the growth inhibition was 7.39%.
`Nc1nc(C(F)(F)F)cc2c1[nH]c(=O)n2Cc1ccccc1`: the growth inhibition was 18.8%.
Turning to `CCOC(=O)N[C@@H]1CC[C@@H]2[C@@H](C1)C[C@H]1C(=O)O[C@H](C)[C@H]1[C@H]2/C=C/c1ccc(-c2cccc(F)c2)cn1`, the growth inhibition was 44.3%.
With `COc1cc(C(C(=O)NC2CCCCC2)N(C(=O)Cc2c[nH]c3ccccc23)c2ccc(C(C)C)cc2)cc(OC)c1OC` (centres undefined) the figure was 6.79%; with `Nc1nc2c(Cc3cccnc3)c[nH]c2c(=O)[nH]1`, 2.57%.
Under `[N-]=[N+]=N[C@H]1C[C@H](n2ccc(=O)[nH]c2=O)O[C@@H]1CO` stands 11.7%; under `C(=C\c1nc2ccccc2[nH]1)/c1ccc2c(c1)OCO2`, 17.1%.
With `COc1cc(NS(=O)(=O)c2ccc(C)cc2)c2ncccc2c1` the figure was 27.9%.
In the case of `CC(=N)N1CC[C@H](SC2=C(C(=O)O)N3C(=O)[C@@H]([C@@H](C)O)[C@H]3C2)C1`, the growth inhibition was 5.55%.
With `CCCCc1ccc(-c2cc(C(=O)O)cc(-c3ccc(Cl)cc3)n2)cc1` the figure was 37.3%; with `Nc1cc(-c2nc3ccccc3[nH]2)n[nH]c1=O`, 1.56%; with `COc1cc(Cc2cc(N)nc(N)n2)cc(OC)c1OC`, 11.7%.
Under `COc1ccc(-n2cnc3cc(NCc4ccco4)ccc32)cc1` stands 9.11%; under `CC(C)Oc1ccc(-n2cnc3cc(/C=C\c4ccc(C(C)(C)O)cc4)ccc32)cc1`, 28.5%.
